{"source": "the supplement of paper PMC8728848", "binders": {"B1": {"name": "SabA (Helicobacter pylori) (protein)", "chain": "MGSSHHHHHHSSGLVPRGSHMENLYFQGEDNGFFVSAGYQIGEAVQMVKNTGELKNLNEKYEQLSQYLNQVASLKQSIQNANNIELVNSSLNYLKSFTNNNYNSTTQSPIFNAVQAVITSVLGFWSLYAGNYFTFFVGKKVGDSGQPASVQGNPPFKTIIENCSGIENCAMDQTTYDKMKKLAEDLQAAQTNSATKGNNLCALSGCAATDSTSNPPNSTVSNALNLAQQLMDLIANTKTAMMWKNIVISGVSNTSGAITSTNYPTQYAVFNNIKAMIPILQQAVTLSQSNHTLSASLQAQATGSQTNPKFAKDIYTFAQNQKQVISYAQDIFNLFNSIPAEQYKYLEKAYLKIPNAGSTPTNPYRQVVNLNQEVQTIKNNVSYYGNRVDAALSVARDVYNLKSNQAEIVTAYNDAKTLSEEISKLPHNQVNTKDIVTLPYDKNAPAAGQSNYQINPEQQSNLNQALAAMSNNPFKKVGMISSQNNNGA"}}, "assay_in_all_cases": "glycan array binding signal (z-score within array); higher = stronger binding", "conditions_in_all_cases": "glycan notation: IUPAC condensed, linker removed", "key": {"[1]": {"target": "Gal(b1-4)GlcNAc(b1-3)Gal(b1-4)GlcNAc(b1-2)[Gal(b1-4)GlcNAc(b1-3)Gal(b1-4)GlcNAc(b1-6)]Man(a1-6)[Gal(b1-4)GlcNAc(b1-3)Gal(b1-4)GlcNAc(b1-2)Man(a1-3)]Man(b1-4)GlcNAc(b1-4)GlcNAc", "summary_of_the_method": "(§1)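 Columns mapping to the same glycan were averaged after glycan names were converted to IUPAC-condensed notation. The data come from 3228 arrays in the Consortium for Functional Glycomics database, limited to those with an available protein sequence. Binding is reported as a within-array Z-score averaged across arrays of one protein sequence and across linkers.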"}, "[2]": {"target": "Gal(b1-4)GlcNAc(b1-3)Gal(b1-4)GlcNAc(b1-3)Gal(b1-4)GlcNAc(b1-2)Man(a1-3)[Gal(b1-4)GlcNAc(b1-3)Gal(b1-4)GlcNAc(b1-3)Gal(b1-4)GlcNAc(b1-2)Man(a1-6)]Man(b1-4)GlcNAc(b1-4)[Fuc(a1-6)]GlcNAc", "summary_of_the_method": "as §1"}, "[3]": {"target": "Gal(b1-4)GlcNAc(b1-3)Gal(b1-4)GlcNAc(b1-3)Gal(b1-4)GlcNAc(b1-3)Gal(b1-4)GlcNAc(b1-2)Man(a1-3)[Gal(b1-4)GlcNAc(b1-3)Gal(b1-4)GlcNAc(b1-3)Gal(b1-4)GlcNAc(b1-3)Gal(b1-4)GlcNAc(b1-2)Man(a1-6)]Man(b1-4)GlcNAc(b1-4)[Fuc(a1-6)]GlcNAc", "summary_of_the_method": "as §1"}, "[4]": {"target": "Gal(b1-4)GlcNAc(b1-3)Gal(b1-4)GlcNAc(b1-3)Gal(b1-4)GlcNAc(b1-3)Gal(b1-4)GlcNAc(b1-3)Gal(b1-4)GlcNAc(b1-2)[Gal(b1-4)GlcNAc(b1-3)Gal(b1-4)GlcNAc(b1-3)Gal(b1-4)GlcNAc(b1-3)Gal(b1-4)GlcNAc(b1-3)Gal(b1-4)GlcNAc(b1-6)]Man(a1-6)[Gal(b1-4)GlcNAc(b1-3)Gal(b1-4)GlcNAc(b1-3)Gal(b1-4)GlcNAc(b1-3)Gal(b1-4)GlcNAc(b1-3)Gal(b1-4)GlcNAc(b1-2)Man(a1-3)]Man(b1-4)GlcNAc(b1-4)[Fuc(a1-6)]GlcNAc", "summary_of_the_method": "as §1"}, "[5]": {"target": "Gal(b1-4)GlcNAc(b1-3)Gal(b1-4)GlcNAc(b1-6)[Gal(b1-3)]GalNAc", "summary_of_the_method": "as §1"}, "GalNAc(b1-4)Gal(b1-4)Glc": {"target": "GalNAc(b1-4)Gal(b1-4)Glc", "summary_of_the_method": "as §1"}, "GalNAc(b1-4)GlcNAc": {"target": "GalNAc(b1-4)GlcNAc", "summary_of_the_method": "as §1"}, "[6]": {"target": "GalNAc(b1-4)GlcNAc(b1-2)Man(a1-3)[GalNAc(b1-4)GlcNAc(b1-2)Man(a1-6)]Man(b1-4)GlcNAc(b1-4)GlcNAc", "summary_of_the_method": "as §1"}, "[7]": {"target": "GalNAc3S(b1-4)[Fuc(a1-3)]GlcNAc", "summary_of_the_method": "as §1"}, "GalNAc6S(b1-4)GlcNAc": {"target": "GalNAc6S(b1-4)GlcNAc", "summary_of_the_method": "as §1"}, "[8]": {"target": "GlcA3S(b1-3)Gal(b1-4)GlcNAc(b1-2)Man", "summary_of_the_method": "as §1"}, "[9]": {"target": "GlcNAc(a1-4)Gal(b1-4)GlcNAc(b1-3)Gal(b1-4)Glc", "summary_of_the_method": "as §1"}, "[10]": {"target": "GlcNAc(b1-2)[GlcNAc(b1-4)]Man(a1-3)[GlcNAc(b1-2)Man(a1-6)]Man(b1-4)GlcNAc(b1-4)GlcNAc", "summary_of_the_method": "as §1"}, "[11]": {"target": "GlcNAc(b1-3)Gal(b1-4)GlcNAc(b1-2)Man(a1-3)[GlcNAc(b1-3)Gal(b1-4)GlcNAc(b1-2)Man(a1-6)]Man(b1-4)GlcNAc(b1-4)[Fuc(a1-6)]GlcNAc", "summary_of_the_method": "as §1"}, "GlcNAc(b1-3)GalNAc": {"target": "GlcNAc(b1-3)GalNAc", "summary_of_the_method": "as §1"}, "GlcNAc(b1-3)Man": {"target": "GlcNAc(b1-3)Man", "summary_of_the_method": "as §1"}, "[12]": {"target": "GlcNAc(b1-4)Gal(b1-4)GlcNAc", "summary_of_the_method": "as §1"}, "Man(a1-6)Man": {"target": "Man(a1-6)Man", "summary_of_the_method": "as §1"}, "[13]": {"target": "Neu5Ac(a2-3)Gal(b1-3)GalNAc", "summary_of_the_method": "as §1"}, "[14]": {"target": "Neu5Ac(a2-3)Gal(b1-3)GlcNAc(b1-2)Man(a1-3)[Neu5Ac(a2-3)Gal(b1-3)GlcNAc(b1-2)Man(a1-6)]Man(b1-4)GlcNAc(b1-4)GlcNAc", "summary_of_the_method": "as §1"}, "[15]": {"target": "Neu5Ac(a2-3)Gal(b1-3)GlcNAc(b1-3)GalNAc", "summary_of_the_method": "as §1"}, "[16]": {"target": "Neu5Ac(a2-3)Gal(b1-3)[Fuc(a1-4)]GlcNAc(b1-3)Gal(b1-3)[Fuc(a1-4)]GlcNAc", "summary_of_the_method": "as §1"}, "[17]": {"target": "Neu5Ac(a2-3)Gal(b1-3)[Neu5Ac(a2-6)]GlcNAc(b1-3)[Fuc(a1-3)[Gal(b1-4)]GlcNAc(b1-6)]Gal(b1-4)Glc", "summary_of_the_method": "as §1"}, "Neu5Ac(a2-3)Gal(b1-4)Glc": {"target": "Neu5Ac(a2-3)Gal(b1-4)Glc", "summary_of_the_method": "as §1"}, "[18]": {"target": "Neu5Ac(a2-3)Gal(b1-4)GlcNAc(b1-3)Gal(b1-4)GlcNAc(b1-3)Gal(b1-4)GlcNAc", "summary_of_the_method": "as §1"}, "[19]": {"target": "Neu5Ac(a2-6)Gal(b1-3)GlcNAc(b1-3)[Gal(b1-4)GlcNAc(b1-6)]Gal(b1-4)Glc", "summary_of_the_method": "as §1"}, "[20]": {"target": "Neu5Ac(a2-8)Neu5Ac(a2-3)Gal(b1-4)GlcNAc", "summary_of_the_method": "as §1"}, "[21]": {"target": "Neu5Ac(a2-8)Neu5Ac(a2-8)Neu5Ac", "summary_of_the_method": "as §1"}, "[22]": {"target": "Neu5Gc(a2-3)Gal(b1-4)GlcNAc", "summary_of_the_method": "as §1"}, "[23]": {"target": "Neu5Gc(a2-6)Gal(b1-4)GlcNAc", "summary_of_the_method": "as §1"}}, "note": "The sample as a whole holds a higher share of the strongest signals than the screen did.", "data": [{"binder": "B1", "values": [{"measurement": "glycan array binding signal (z-score)", "setting": "[1]", "result": 2.39}, {"measurement": "glycan array binding signal (z-score)", "setting": "[2]", "result": -0.537}, {"measurement": "glycan array binding signal (z-score)", "setting": "[3]", "result": 0.132}, {"measurement": "glycan array binding signal (z-score)", "setting": "[4]", "result": -0.103}, {"measurement": "glycan array binding signal (z-score)", "setting": "[5]", "result": -0.494}, {"measurement": "glycan array binding signal (z-score)", "setting": "GalNAc(b1-4)Gal(b1-4)Glc", "result": 1.6}, {"measurement": "glycan array binding signal (z-score)", "setting": "GalNAc(b1-4)GlcNAc", "result": 0.676}, {"measurement": "glycan array binding signal (z-score)", "setting": "[6]", "result": 2.98}, {"measurement": "glycan array binding signal (z-score)", "setting": "[7]", "result": -0.298}, {"measurement": "glycan array binding signal (z-score)", "setting": "GalNAc6S(b1-4)GlcNAc", "result": 0.834}, {"measurement": "glycan array binding signal (z-score)", "setting": "[8]", "result": -0.867}, {"measurement": "glycan array binding signal (z-score)", "setting": "[9]", "result": -0.716}, {"measurement": "glycan array binding signal (z-score)", "setting": "[10]", "result": -0.287}, {"measurement": "glycan array binding signal (z-score)", "setting": "[11]", "result": 0.826}, {"measurement": "glycan array binding signal (z-score)", "setting": "GlcNAc(b1-3)GalNAc", "result": 0.191}, {"measurement": "glycan array binding signal (z-score)", "setting": "GlcNAc(b1-3)Man", "result": 1.69}, {"measurement": "glycan array binding signal (z-score)", "setting": "[12]", "result": -0.173}, {"measurement": "glycan array binding signal (z-score)", "setting": "Man(a1-6)Man", "result": -0.738}, {"measurement": "glycan array binding signal (z-score)", "setting": "[13]", "result": 0.965}, {"measurement": "glycan array binding signal (z-score)", "setting": "[14]", "result": 1.79}, {"measurement": "glycan array binding signal (z-score)", "setting": "[15]", "result": -0.131}, {"measurement": "glycan array binding signal (z-score)", "setting": "[16]", "result": 0.27}, {"measurement": "glycan array binding signal (z-score)", "setting": "[17]", "result": -0.626}, {"measurement": "glycan array binding signal (z-score)", "setting": "Neu5Ac(a2-3)Gal(b1-4)Glc", "result": 2.88}, {"measurement": "glycan array binding signal (z-score)", "setting": "[18]", "result": 0.051}, {"measurement": "glycan array binding signal (z-score)", "setting": "[19]", "result": -0.762}, {"measurement": "glycan array binding signal (z-score)", "setting": "[20]", "result": -0.714}, {"measurement": "glycan array binding signal (z-score)", "setting": "[21]", "result": -0.39}, {"measurement": "glycan array binding signal (z-score)", "setting": "[22]", "result": -0.614}, {"measurement": "glycan array binding signal (z-score)", "setting": "[23]", "result": 0.779}]}]}
